Inconclusive results are not listed. Entries that show only a call come without a potency. Calls of active or inactive are those of the source. Calls follow the shape of the dose curve; as a rule, active = well fitted inhibition curve with a large enough effect; inconclusive = small, poorly fitted or top-dose-only effect; inactive = flat fitted curve, though single readings scatter.

This test relates to Zika virus NS2B-NS3 protease. Description: Primary screen GU AMC qHTS for Zika virus inhibitors (AID 1347154). Also: nearly all actives have a fitted effect of over 70% in size. The note with it: Zika NS2B-NS3 unlinked protease, AMC fluorogenic substrate; series mostly up to 54.1 µM. In short, it runs like this:
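Fluorogenic AMC-substrate cleavage by noncovalent NS2B-NS3 protease complex (25 nM, pH 8.0 Tris buffer with Tween 20) followed for 15 minutes at room temperature (~20% conversion). Percent inhibition from ex340/em450 signal change, fitted by 4-parameter Hill equation.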
For orientation: Quantitative high-throughput screening tests each substance at several concentrations.
As for `Oc1cccc(O)c1`, the Potency entry is “inactive”.

Regarding `NC(CSCC(=O)O)C(=O)O` (centres undefined), the Potency result was “inactive”.

Take `CC12CCC(CC1)C(C)(C)O2`: the Potency result is “inactive”.

With `[O-][n+]1cccc(CO)c1`, the Potency entry is “inactive”.

As for `NS(=O)(=O)c1cc2c(cc1Cl)NC(CSCc1ccccc1)=NS2(=O)=O`, the Potency result was “inactive”.

For the compound `CCOC(=O)c1ccc(O)cc1`, the Potency result was “inactive”.

Regarding `C/C(=C(\CCOP(=O)(O)O)SC(=O)c1ccccc1)N(C=O)Cc1cnc(C)nc1N`, the activity change, negative = inhibition was 0.0847% [at 4.99 µM] (inactive).

With `Cc1c(Cl)cccc1Nc1ccccc1C(=O)O`, the Potency result is “inactive”.

`O=C(O)c1ccccn1`: the Potency result is “inactive”.

Consider `CCCCN(CCCC)CCCOC(=O)c1ccc(N)cc1`, for which the Potency result was “inactive”.

For the compound `CN(C)CCCO[C@@H]1[C@H]2OC(C)(C)O[C@H]2O[C@@H]1C(O)CO` (some centres undefined), the Potency entry was “inactive”.

For `CN(C)CCN(Cc1ccccc1)c1ccccn1`, the Potency result is “inactive”.

On to `CCCCC(CC)COC(=O)c1ccccc1O` (centres undefined), for which the Potency result is “inactive”.

`COc1ccc(S(=O)(=O)Nc2nnc(CC(C)C)s2)cc1`: the Potency entry was “inactive”.

As to `O=C(O)CC(O)C(=O)O` (centres undefined), the Potency result was “inactive”.

As for `CC(O)CN(CCN(CC(C)O)CC(C)O)CC(C)O` (centres undefined), the Potency entry is “inactive”.

Consider `C[C@@H]1CCN(C(=O)[C@H](CCCN=C(N)N)NS(=O)(=O)c2cccc3c2NC[C@H](C)C3)[C@@H](C(=O)O)C1`, for which the Potency result was “inactive”.

Regarding `CC1(C)OC(=O)NC1=O`, the Potency result was “inactive”.

As to `Oc1cn2c(n1)Nc1ccc(Cl)c(Cl)c1C2`, the Potency entry is “inactive”.

For `NC(=O)NNc1ccccc1`, the Potency entry was “inactive”.

Take `CC1(C)[C@@H]2CC[C@@]1(C)C(=O)C2`: the Potency entry is “inactive”.

On to `C=Cc1c(C)c2cc3[nH]c(cc4nc(cc5nc(cc1[nH]2)C(C)=C5CCC(=O)O)C(CCC(=O)O)=C4C)c(C)c3C=C`, for which the Potency entry is “inactive”.

Regarding `OCC(CO)N[C@H]1C[C@](O)(CO)[C@@H](O)[C@H](O)[C@H]1O`, the Potency entry is “inactive”.

Turning to `CC(=O)NC(Cc1ccccc1)C(=O)O` (centres undefined), the Potency result was “inactive”.

In the case of `CCC(=O)c1ccc(O)cc1`, the Potency result is “inactive”.

`CCCc1c(OCCCCc2nn[nH]n2)ccc(C(C)=O)c1O`: the Potency result is “inactive”.

Consider `Cc1cc(O)cc2c1O[C@](C)(CCC[C@H](C)CCC[C@H](C)CCCC(C)C)CC2`, for which the Potency result is “inactive”.

Consider `CN(N=O)C(=O)N[C@@H]1[C@@H](O)[C@H](O)[C@@H](CO)O[C@@H]1O`, for which the Potency result is “inactive”.

`Cc1ncc(COP(=O)(O)O)c(C=O)c1O`: the Potency entry is “inactive”.

`CCn1cc(C(=O)O)c(=O)c2cnc(N3CCNCC3)nc21`: the Potency result was “inactive”.

For the compound `O=C(O)c1ccccc1-c1ccc(C(F)(F)F)cc1`, the Potency entry is “inactive”.

Take `CC(=O)Oc1c(C)c(C)c2c(c1C)CC[C@@](C)(CCC[C@H](C)CCC[C@H](C)CCCC(C)C)O2`: the Potency result was “inactive”.

Consider `O=S(=O)(O)c1cc(I)c(O)c2ncccc12`, for which the Potency entry is “inactive”.

For the compound `CN1CCCCC1CCN1c2ccccc2Sc2ccc(S(C)=O)cc21` (centres undefined), the Potency result was “inactive”.

Turning to `NC(=O)c1ncn([C@@H]2O[C@H](CO)[C@@H](O)[C@H]2O)c1N`, the Potency result is “inactive”.

Consider `CC1(C)S[C@@H]2[C@H](NC(=O)Cc3ccccc3)C(=O)N2[C@H]1C(=O)O` (tested in a mixture with another compound), for which the Potency entry was “inactive”.

Regarding `Nc1ccc(S(=O)(=O)NC(=O)c2ccccc2)cc1`, the Potency entry was “inactive”.

`N[C@H]1C(O)O[C@H](CO)[C@@H](O)[C@@H]1O` (some centres undefined): the Potency result was “inactive”.

For `OC[C@H]1O[C@@H](O[C@@H]2[C@@H](CO)O[C@](O)(CO)[C@H]2O)[C@H](O)[C@@H](O)[C@H]1O`, the Potency result was “inactive”.

These data come from PubChem BioAssay (NCATS).
